Pf growth 96h – P. falciparum growth inhibition at 96 hour, primary screen for plastid delayed-death inhibitors | AID 504834 | P. falciparum luciferase reporter growth, 96 h | actives 6.9% (n = 320,000) | Potency, µM (doses to about 28.7 µM), for inactives: at the highest dose activity change, negative = inhibition, actives largely listed as inhibitors; further: potency means the concentration at half of the fitted maximal effect; on the % scale 0 is the no-effect control and ±100 the full control effect
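Cell-based qHTS: luciferase-tagged P. falciparum in erythrocytes (2% hematocrit, 0.05% parasitemia final) incubated with compounds for 96 hours, 37 C, 5% CO2; luciferase detection reagent then added and luminescence measured.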
CHX counter – counter-screen for Shiga toxin inhibitors: cycloheximide protein synthesis inhibition; cell reporter, cycloheximide protein synthesis inhibition counterscreen; max response, %; actives 12% (n = 300,000); AID 2314; in the data active means max response mostly above about 13%, no sharp cut-off; inactive means mostly below about 14%; further: read at 38.3 µM for the half of the compounds with a filed dose; 0% is about no effect
Shiga inhibitor – inhibitors of Shiga toxin in Vero cells. actives 9.2% (n = 290,000). inhibition, % at 38.7 µM. Vero cells, Shiga toxin protein synthesis inhibition reporter; in the data active means inhibition mostly above about 28%, no sharp cut-off; inactive means mostly below about 43%; further: 0% is about no effect
Pf growth 48h – inhibits P. falciparum growth in the first generation, 48 h; P. falciparum luciferase growth in erythrocytes, 48 h; Potency, µM (doses to about 28.7 µM), for the others: at the top dose activity change, negative = inhibition, hits mostly inhibitors; actives 5.9% (n = 310,000); AID 504832; further: potency means the concentration at half of the fitted maximal effect; on the % scale 0 is the no-effect control and ±100 the full control effect
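Erythrocytes infected with P. falciparum carrying an integrated firefly luciferase reporter (2% hematocrit, 0.1% parasitemia final) were exposed to compounds in RPMI 1640 with 0.5% Albumax at 37 C, 5% CO2. Growth inhibition was scored as reduced luminescence.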
* hit, by the source's call; i = inactive; ? = inconclusive; nt = not tested or not shown; [ ] = remark or other dose. Only some compounds are listed: those with a hit (about 21% of all), similar ones and a draw of the others. Unless noted, the call rests on the fitted dose curve; in most records, active means well fitted inhibition curve with a large enough effect; inconclusive means small, poorly fitted or top-dose-only effect, or another doubt; inactive means no such curve, though single readings can be large or run the other way.

SMILES	Pf growth 96h	CHX counter	Shiga inhibitor	Pf growth 48h
COc1ccc(N=C2C(=Nc3ccc(OC)cc3)N(c3ccc(OC)cc3)C(=S)N2C)cc1	nt	-2.1	18.9	5.22µM*
Cc1cccc(NC(=O)c2oc3ccc(S(=O)(=O)N4CCOCC4)cc3c2C)c1C	-22.6%	-2.5	-1.2	4.65µM*
COc1ccc(C(C(=O)NCc2ccccc2)N(Cc2cccnc2)C(=O)c2snc(C(N)=O)c2N)cc1OC (stereo unspecified)	-19.0%	-1.8	-6.5	?
COc1ccccc1-c1nnc(SCC(=O)c2c(N)n(C3CC3)c(=O)[nH]c2=O)n1C	11.7µM*	nt	nt	?
COCCCNC(=O)/C=C/c1ccc(Cl)cc1Cl	17.6%	17.5*	53.7*	12.0%
CCOc1cccc2sc(Nc3nc4ccc(NC(C)=O)cc4s3)nc12	?	27.4*	57.8*	?
CC(C)(C)c1ccc(/C=N/Nc2ccc(C(=O)O)cc2)cc1	425.7%	9.1	23.5	24.7%
CCN(CC)S(=O)(=O)c1cc(NC(=O)CSc2nnc(-c3cccs3)o2)ccc1C	?	6.6	12.5	3.1%
CSc1cccc(N2CC(C(=O)Nc3cccc(S(=O)(=O)N4CCCC4)c3)CC2=O)c1 (stereo unspecified)	?	nt	nt	-22.1%
CC(C)C[C@@H]1NC(=O)[C@H](Cc2ccccc2)N(C)C(=O)[C@H](C)NC(=O)c2ccccc2NC(=O)[C@H](Cc2ccc(O)cc2)N(C)C1=O	?	-6.6	4.3	3.7µM*
O=C1c2ccccc2C(=O)N1OCc1c(F)cccc1Cl	33.1%	21.9*	16.5	25.9%
S=C(Nc1cccc(Br)c1)c1ccccc1	?	45.0*	109.1*	-2.6%
COc1cc(-c2nc3c(c(C)nn3-c3ccccc3)c3cc(OC)c(OC)cc23)ccc1O	?	2.6	5.7	2.94µM*
CCOc1ccc(NC(=O)C2CC(=O)N(c3ccc4c(c3)OCCO4)C2)cc1OCC (stereo unspecified)	11.1%	nt	nt	?
CCN1CCN(c2ccc(S(=O)(=O)N3CCCCC3)cc2NC(=O)c2cccc(C)c2)CC1	?	nt	nt	11.7µM*
Cc1cccc(N(Cc2cc(=O)[nH]c3ccccc23)C(=O)CCl)c1	?	-3.1	-3.4	?
CCOc1ccc(OCC(=O)Nc2ccccc2N2CCCC2)cc1	11.7µM*	nt	nt	?
COc1cccc(C=Nc2ccccc2C(=O)Nc2nccs2)c1OC	131.1%	6.1	-5.8	nt
CC(C)C(=O)Nc1cccc(NC(=O)c2cc3ccccc3o2)c1	nt	54.0*	42.2*	69.4%
Cc1onc(-c2ccccc2)c1C(=O)Oc1ccccc1	19.7%	-0.9	12.9	-9.1%
O=C(Nc1ccc(N2CCCCC2)c(Cl)c1)c1ccc2c(c1)OCCO2	nt	45.2*	56.8	11.6%
COC(=O)c1ccc(C(=O)OC)c(NC(=S)N2CCCC(CO)C2)c1 (stereo unspecified)	?	1.4	28.3	5.3%[5.75 µM]
COc1ccccc1C(=O)Nc1nnc(S(=O)(=O)N(C)Cc2ccccc2)s1	15.0%	11.2	-4.7	5.1%
Cc1nnn(C23CC4CC(CC(C(=O)NN)(C4)C2)C3)n1	-27.6%	-3.7	3.9	-4.1%
C=CCS/C(N)=N\N=C\c1cc(Br)cc([N+](=O)[O-])c1O	60.9%	9.0	15.1	50.7%
SMILES	Pf growth 96h	CHX counter	Shiga inhibitor	Pf growth 48h
O=C(N/N=C\c1ccncc1)c1ccccc1O	23.0%	21.7	19.8	100.5%
CCc1ccccc1NC(=O)c1ccc(-c2csc(C)n2)cc1	53.2%	27.2*	53.2*	69.2%
Cc1ccc(Nc2nc(-c3cccs3)cs2)nc1	42.0%	30.6*	53.5	323.8%
CCOCCCNc1nc(C(F)(F)F)nc2c1nnn2Cc1ccccc1Cl	-20.1%	-2.6	-8.2	17.9%[0.00184 µM]
Cc1ccc(C)c(C(=O)C(C)Sc2nc3nn(-c4ccccc4)c(=O)c-3c3n2CCCCC3)c1 (stereo unspecified)	9.28µM*	-1.7	-2.1	?
Cc1ccc(C)c(S(=O)(=O)NCC(=O)OCC(=O)Nc2sccc2C(N)=O)c1	18.1%	nt	nt	-12.8%
COc1ccc2[nH]cc(CCN(C)C)c2c1	8.8%	-1.4	-8.5	7.3%
OCc1nc2ccccc2n1CCCOc1ccccc1	?	30.1*	34.8*	163.6%
CC12COC3(C(=O)NCCc4ccccc4)CC1CCC32C (stereo unspecified)	0.0029µM*	50.4*	56.0*	17.1%
CCOC(=O)c1c(NC(=O)COC(=O)CCOc2ccccc2C)sc(C(=O)NC)c1C	-13.0%	nt	nt	-4.4%
COc1ccc(CN2C(=O)Cc3c2nc(N)c2c(N)nc(N4CCCCC4)c(C#N)c32)cc1	?	-1.9	13.5	?
Cc1nc2c(ccc3c([N+](=O)[O-])cccc32)c(C)c1C	26.6%	36.7*	74.8	30.2%
CCOCCCn1c(SCC(=O)Nc2ccc(OC)cc2)nc2ccccc2c1=O	-20.3%	3.1	6.4	?
COc1cc(NC(=O)COc2ccc(F)cc2)nc(OC)n1	13.1µM*	-0.5	6.8	11.7%
COc1ccc(/C=C/C(=O)Nc2cccc(S(=O)(=O)N3CCCC3)c2)cc1OC	?	5.9	7.3	13.1µM*
Clc1ccc(CN(Cc2ccccc2)C(c2cccs2)c2nnnn2C2CCCC2)cc1 (stereo unspecified)	?	-0.6	10.8	11.7µM*
CCc1ccc(NC(=S)N2CCN(C)CC2)cc1	-3.5%	24.6*	61.1	61.2%
Cc1ccccc1Nc1nc(N)nc(CN(C)Cc2ccccc2Cl)n1	?	31.0*	18.1	-2.0%
COCC(C)n1c(C)cc(C(=O)Cn2nc(C(=O)O)c3ccccc3c2=O)c1C (stereo unspecified)	38.2%	27.8	54.6*	106.4%
Cc1cccc(NC(=S)N2CCC(NC(=O)C3CCCCC3)CC2)c1	-5.4%	-0.3	-3.0	-13.8%
Cc1csc(=Nc2c(C)n(C)n(-c3ccccc3)c2=O)n1Cc1ccccc1	-9.9%	2.4	22.5	-12.6%
O=C1CN(C(=O)CSc2nc(-c3ccccc3)cs2)c2ccccc2N1	?	-1.4	8.2	-18.6%
O=C(Nc1ccc(CN2CCCCC2)cc1)c1cc(Br)ccc1Cl	?	-1.3	6.4	11.7µM*
C/C(=N\Nc1cccc2cccnc12)c1ccc(N)cc1	41.3%	36.3*	119.4*	144.3%
COc1cc(NC(=O)c2noc3c2CCC3)c(OC)cc1Cl	462.5%	3.1	1.5	2.62µM*
SMILES	Pf growth 96h	CHX counter	Shiga inhibitor	Pf growth 48h
COc1cc(/C=C/C(=O)C2C(=O)C=C(C)OC2=O)cc(OC)c1O (stereo unspecified)	8.0%	-3.4	12.9	?
O=C(Cc1ccc(Cl)cc1)N/N=C/c1cccc(O)c1	6.7%	3.8	25.8	31.9%
COc1ccc(NCC(=O)N/N=C(\C)c2cc3ccccc3o2)cc1	20.8%	15.7*	20.3	39.0%
COc1ccccc1CN1CN(S(=O)(=O)c2ccccc2)c2nc3ccccc3nc21	?	30.7*	110.4*	?
COc1cccc(/C=N/c2oc(-c3ccccc3)cc2C#N)c1O	11.9%	23.7*	0.0	24.7%
Cc1ccc(S(=O)(=O)c2cc3ccccc3oc2=O)cc1	8.6%	-6.4	-19.5	60.2%
CCOC(=O)C1CCN(C(=O)CNC(=O)c2nn(-c3ccc(OC)cc3)c(=O)c3ccccc23)CC1	?	27.4*	27.6	?

Source: PubChem BioAssay
